This is an account of results in PubChem BioAssay.

Molecules are shown by their SMILES. The source made the active and inactive calls.

Test [1] is described as follows: A549 cell viability effects, profiling panel, calcein-AM fluorescence, 48 h, basal (AID 1162). As to conditions: higher = more signal.
Test [2] can be described thus: adipocyte viability effects, profiling panel, cell-based, 3T3-L1 adipocytes, calcein-AM fluorescence, 48 h, basal (AID 1163). The note with it: 3T3-L1 adipocytes viability, higher = more signal.
Test [3] in a line: HepG2 cell viability effects, profiling panel, calcein-AM fluorescence, 48 h, basal (AID 1164). The note with it: higher = more signal.
Test [4] is described as follows: MM1S cell viability effects, profiling panel, calcein-AM fluorescence, 48 h, basal (AID 1165).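 Note: viability of MM1S multiple myeloma cells under basal unstimulated conditions.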 As to conditions: higher = more signal.
The nature of test [5]: basal RPMI8226 viability, no added stimulus, profiling panel, cell-based, calcein-AM fluorescence, 48 h, PK04 Diversity Set (AID 1166).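 Note: cells grown under basal conditions without added stimulus.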 The note with it: RPMI8226 myeloma viability, higher = more signal.
Test [6] is described as follows: basal HepG2 mitochondrial membrane potential changes, profiling panel, cell-based, JC-1 fluorescence, 24 h, 100 nL compound (AID 1167). The note with it: higher = more signal.
Test [7] can be described thus: basal 3T3-L1 adipocyte mitochondrial potential changes, profiling panel, cell-based, JC-1 fluorescence, 3T3-L1 adipocytes, 24 h, 100 nL compound (AID 1168). The note with it: JC-1 mitochondrial fluorescence, higher = more signal, called active from +8 up or from −8 down.
A short description of test [8]: basal RPMI8226 mitochondrial membrane potential changes, profiling panel, cell-based, JC-1 fluorescence, 24 h, 100 nL compound (AID 1169). As to conditions: RPMI8226 myeloma, JC-1 mitochondrial potential fluorescence, higher = more signal.
A short description of test [9]: basal MM1S mitochondrial membrane potential changes, profiling panel, cell-based, JC-1 fluorescence, 24 h, 100 nL compound (AID 1170). As to conditions: higher = more signal.
Test [10] in a line: A549 lung cancer cell viability effects, profiling panel, resazurin fluorescence, 24 h, PK04 Diversity Set (AID 1171). The note with it: higher = more signal, called active from +8 up or from −8 down. A general note: Alamar Blue is a resazurin reagent that responds to reducing activity.
Note: test concentration not given here.

In the case of `CCOC(=O)C[C@H]1[C@H](OC(=O)c2ccccc2-c2ccccc2)[C@@H](NC(=O)c2ccc3ccccc3n2)c2cc(OCCCO)ccc2N1C(=O)Cc1ccc(OC)cc1`, the z-score was 0.278 in test [1]; 0.054 in test [2]; 0.266 in test [3]; 0.0554 in test [4]; -0.826 in test [5]; 0.972 in test [6]. The z-score is -0.363 (inactive) in [7], -0.209 in [8], -0.112 in test [9] and 0.0225 (inactive) in test [10].

For `COCCOC(=O)N1C(=O)[C@@]2(c3ccccc31)[C@H](C(=O)NC[C@H](O)c1ccccc1)[C@H]1C(=O)O[C@H](c3ccccc3)[C@H](c3ccccc3)N1[C@@H]2c1ccc(O)cc1`, the z-score in test [1] is 0.0528; in test [2], 2.18; in test [3], -0.921; in test [4], -1.12; in test [5] it was -3.46; in test [6] it was -1.33. Further, the z-score is -0.221 (inactive) in [7], -1.32 in test [8], -0.0503 in test [9] and 0.0737 (inactive) in [10].

Take `COCCOC(=O)N1C(=O)[C@@]2(c3cc(C#CC4=CCCCC4)ccc31)[C@H](c1ccccc1OCCO)N1[C@H](c3ccccc3)[C@H](c3ccccc3)OC(=O)[C@H]1[C@@H]2C(=O)N1CCN(c2ncccn2)CC1`: the z-score in test [1] was -1.17; in [2], 0.956; in [3], 0.195; in [4], -0.118; in test [5] it was -1.92; in test [6] it was 0.259. The z-score in [7] is 2.14 (inactive); in test [8] it was -0.423; in test [9], -1.19; in [10], 0.753 (inactive).

Turning to `CC(C)[Si](C#C[Si](C(C)C)(C(C)C)C(C)C)(O[C@H](c1ccccc1)c1cn(Cc2ccccc2)nn1)C(C)C`, the z-score in test [1] is -0.491; in test [2], -0.224; in test [3] it was 0.732; in test [4] it was 1.01; in test [5] it was 0.798; in test [6] it was 1.63. Besides, the z-score in test [7] is -0.703 (inactive); in test [8] it was 0.294; in [9] it was -0.888; in test [10] it was 1.77 (inactive).

`CCOC(=O)C1=CC[C@@H](c2ccccc2F)N(S(=O)(=O)c2ccc(C)cc2)[C@H]1c1ccccc1`: the z-score in test [1] is -0.982; in [2], -0.815; in test [3], -0.244; in [4], -1.47; in [5], -0.413; in [6], 2.25. For the same molecule, the z-score in test [7] was -1.35 (inactive); in test [8], -0.0368; in test [9], -1.24; in test [10], 2.12 (inactive).

`COC(=O)[C@@]1(Cc2ccc(F)cc2)[C@H]2c3cc(C(=O)N(C)C)n(Cc4ccc(OC(F)(F)F)cc4)c3C[C@H]2CN1C(=O)c1ccccc1`: the z-score in test [1] was -0.524; in test [2], -0.859; in test [3], -0.51; in test [4], -0.225; in test [5], 0.218; in test [6], -0.0759. In addition, the z-score in [7] is -0.392 (inactive); in test [8], -0.0137; in [9] it was -0.276; in test [10], -0.914 (inactive).

As to `CC(=O)N1CC2(CC2)CC1c1ccccc1` (stereo not given), the z-score in test [1] was -1.64; in [2] it was 0.334; in [3] it was -1.34; in [4] it was -0.386; in test [5], -1.14; in [6] it was -1.15. Further, the z-score in [7] was -1.86 (inactive); in test [8], 0.0805; in test [9], 0.359; in test [10] it was -0.714 (inactive).

Regarding `Cc1ccccc1C(O)C1C=CC2C(=O)NC(=O)C2N1Nc1ccccn1` (stereo not given), the z-score in test [1] is -0.251; in [2] it was -1.09; in test [3] it was -0.823; in [4], -0.0706; in test [5] it was -0.729; in [6], -0.831. For the same molecule, the z-score was -0.654 (inactive) in test [7], 0.551 in test [8], 0.365 in [9] and -1.02 (inactive) in test [10].

For `CC(C)[Si](C#CCCCC#N)(O[C@H](c1ccccc1)c1cn(Cc2ccccc2)nn1)C(C)C`, the z-score in [1] was 0.059; in test [2], -0.454; in test [3], -0.213; in [4], 0.444; in test [5] it was -0.34; in test [6], 0.604. In addition, the z-score in test [7] is 0.0406 (inactive); in test [8], 0.993; in test [9] it was -1.31; in test [10], -0.235 (inactive).

Consider `Cc1ccc(S[C@]2(C(=O)NCC(F)(F)F)CC(=O)N(Cc3cc(C(F)(F)F)cc(C(F)(F)F)c3)[C@@H]2c2ccc(CO)cc2)cc1`, for which the z-score in test [1] is 0.0806; in [2], -0.547; in test [3] it was 0.643; in [4], -0.783; in test [5], -0.759; in test [6], -0.693. For the same molecule, the z-score in test [7] is -0.658 (inactive); in test [8] it was 0.213; in test [9] it was -0.299; in test [10] it was -0.45 (inactive).

As for `C=C[C@H](C)[C@H](OC(=O)Nc1ccc(SC)cc1)c1ccc(OCCO)cc1`, the z-score is 0.0889 in [1]; 0.954 in test [2]; -0.47 in test [3]; -0.889 in [4]; -2.41 in [5]; -2.67 in [6]. Also, the z-score was 0.508 (inactive) in [7], -0.781 in [8], -0.72 in test [9] and -1.48 (inactive) in test [10].

Consider `NCCCCCNC(=O)[C@@H]1C[C@@H]2C(=O)N[C@@H](CCCCN)C(=O)N2[C@@H]1c1ccc(O)cc1`, for which the z-score in test [1] was -0.0858; in test [2], -0.426; in test [3], 0.131; in [4] it was -0.29; in [5], -0.0496; in test [6], -0.573. The z-score is 1.56 (inactive) in test [7], -0.457 in test [8], -1.14 in test [9] and 0.0497 (inactive) in test [10].

With `C=CCNC(=O)[C@@H]1[C@H]2C(=O)O[C@H](c3ccccc3)[C@H](c3ccccc3)N2[C@H](c2ccccc2OCCO)[C@@]12C(=O)N(C(=O)OCCOC)c1ccc(C#CC3(O)CCCCCC3)cc12`, the z-score in test [1] was -0.21; in test [2] it was 1.21; in [3] it was -1.27; in test [4], -2.55; in test [5] it was -3.61; in test [6], -0.746. In addition, the z-score was -0.389 (inactive) in [7], -0.816 in [8], -0.761 in test [9] and -0.628 (inactive) in test [10].

Turning to `O=C(NCCN1CCOCC1)[C@@H]1c2ccccc2C(=O)N(C2Cc3ccccc3C2)[C@H]1c1ccc(CO)cc1`, the z-score in test [1] was 2.31; in test [2], 1.58; in [3] it was 2.01; in test [4] it was 0.578; in test [5] it was 1.35; in test [6], 4.03. For the same molecule, the z-score was 0.894 (inactive) in test [7], -0.647 in test [8], 0.291 in [9] and 0.326 (inactive) in test [10].

Take `C=CCNC(=O)[C@H]1[C@@H]2C(=O)O[C@@H](c3ccccc3)[C@@H](c3ccccc3)N2[C@@H](c2ccccc2OCCO)[C@]12C(=O)N(C(=O)OCCOC)c1ccc(C#CC3(O)CCCCCC3)cc12`: the z-score is -0.293 in [1]; 0.905 in test [2]; -0.0307 in test [3]; -3.15 in [4]; -4.56 in [5]; -0.341 in test [6]. For the same molecule, the z-score in [7] was 1.18 (inactive); in [8], -1.14; in [9], -1.7; in test [10] it was -2.4 (inactive).
